According to PubChem BioAssay (NCATS):
For part of these data: Potency and affinity values are given separately. Active and inactive are the calls of the source. No rule for the calls is given here.

Experiments:
[1] = Ebola virus entry assay, green fluorescence channel
[2] = Ebola virus entry assay, blue channel fluorescence
[3] = Ebola virus entry assay, green channel fluorescence

Measured: efficacy
For efficacy in this document: 0% is about no effect.

CO[C@@H]1[C@@H](OC(N)=O)[C@@H](O)[C@H](Oc2ccc3c(O)c(NC(=O)c4ccc(O)c(CC=C(C)C)c4)c(=O)oc3c2C)OC1(C)C
inactive: [1] 15.5% | [2] | [3]

NC(=S)N/N=C/c1cccnc1
inactive: [1] 12.5% | [2] | [3]

O=C(CCBr)N1CCN(C(=O)CCBr)CC1
inactive: [1] 10.2% | [2] | [3]

O=C(c1ccco1)N1CCNCC1
inactive: [1] 12.6% | [2] | [3]

CCOC(=O)C1=C(C)NC(C)=C(C(=O)OC)C1c1cccc([N+](=O)[O-])c1 (configuration not stated)
inactive: [1] 20.7% | [2] | [3]

N#CC1(c2ccc(F)cc2)CCC(=O)CC1
inactive: [1] 28.6% | [2] | [3]

CN1C[C@@H]2C[C@H]1CN2c1cc2c(cc1F)c(=O)c(C(=O)O)cn2C1CC1
inactive: [1] 18.4% | [2] | [3]

O=c1cc[nH]c(=O)[nH]1
inactive: [1] 11.9% | [2] | [3]

Cc1cccc(C)c1NC(=O)CN(CC(=O)O)CC(=O)O
inactive: [1] -22.8% | [2] | [3]

O=C(O)c1cc(=O)c2ccccc2o1
inactive: [1] -28.1% | [2] | [3]

O=C1CC2(CCCC2)CC(=O)N1
inactive: [1] -26.6% | [2] | [3]

O=C(Oc1ccccc1)c1ccccc1O
inactive: [1] -17.4% | [2] | [3]

Cc1ccccc1C(=O)N1CC/C(=N\OS(=O)(=O)O)c2ccc(Cl)cc21
inactive: [1] -25% | [2] | [3]

COc1ccnc(CS(=O)c2nc3ccc(OC(F)F)cc3[nH]2)c1OC (configuration not stated)
inactive: [1] -31.1% | [2] | [3]
